Hit rate of the full screen: of about 310,000 compounds, about 14,000 (4.5%) showed an effect of 50% or more. Effects have a minus sign here. The entries come from a sample that favours strong results as a whole.
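Also: peak tail current of the secondary pulse compared with the same well before compound.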

For this test, the target named is human ether-à-go-go-related gene (hERG) potassium channel (human, UniProt Q12809). Description: primary screen, population patch clamp on CHO cells stably expressing hERG; higher = less effect of the substance.
human ether-à-go-go-related gene (hERG) potassium channel, sequence (Q12809 whole entry, looked up): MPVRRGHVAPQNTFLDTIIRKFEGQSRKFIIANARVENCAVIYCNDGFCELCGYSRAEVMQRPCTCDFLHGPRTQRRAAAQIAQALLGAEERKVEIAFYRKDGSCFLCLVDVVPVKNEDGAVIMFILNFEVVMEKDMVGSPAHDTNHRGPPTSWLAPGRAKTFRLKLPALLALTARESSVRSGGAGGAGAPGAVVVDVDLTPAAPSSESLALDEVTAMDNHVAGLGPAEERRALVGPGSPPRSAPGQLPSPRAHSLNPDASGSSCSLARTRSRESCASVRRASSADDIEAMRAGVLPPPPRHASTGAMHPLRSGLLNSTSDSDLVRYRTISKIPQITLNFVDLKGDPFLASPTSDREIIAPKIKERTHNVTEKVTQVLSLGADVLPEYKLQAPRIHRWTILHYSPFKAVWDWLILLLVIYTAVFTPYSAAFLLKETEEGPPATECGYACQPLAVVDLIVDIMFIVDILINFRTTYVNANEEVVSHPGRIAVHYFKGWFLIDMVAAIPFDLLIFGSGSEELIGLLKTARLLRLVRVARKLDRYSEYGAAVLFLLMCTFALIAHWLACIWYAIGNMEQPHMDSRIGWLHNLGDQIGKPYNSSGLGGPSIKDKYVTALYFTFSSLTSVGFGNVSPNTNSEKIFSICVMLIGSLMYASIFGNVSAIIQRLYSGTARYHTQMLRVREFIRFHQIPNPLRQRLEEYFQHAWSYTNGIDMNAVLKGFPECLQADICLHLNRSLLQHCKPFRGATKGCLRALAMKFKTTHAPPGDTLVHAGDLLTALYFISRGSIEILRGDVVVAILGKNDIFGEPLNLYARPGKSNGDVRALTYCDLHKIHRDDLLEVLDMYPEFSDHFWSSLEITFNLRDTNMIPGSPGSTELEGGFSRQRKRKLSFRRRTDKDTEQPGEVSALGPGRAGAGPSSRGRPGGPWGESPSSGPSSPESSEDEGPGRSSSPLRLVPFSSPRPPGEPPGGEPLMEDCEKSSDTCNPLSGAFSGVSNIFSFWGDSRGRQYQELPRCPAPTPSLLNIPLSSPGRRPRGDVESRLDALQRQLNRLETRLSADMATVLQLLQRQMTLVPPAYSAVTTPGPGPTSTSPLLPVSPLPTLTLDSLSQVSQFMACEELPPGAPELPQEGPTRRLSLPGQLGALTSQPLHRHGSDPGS
For the molecule `CC1=CC(c2ccc(Cl)cc2)n2nc(NS(=O)(=O)c3ccc(C)cc3)nc2N1` (stereo not drawn), the “hERG current change (%, negative = inhibition) at 10uM” value came to -19.7%. Next, `O=C(Cc1ccccc1)NNc1c2ccccc2nc2ccccc12`: 12.3%; `COc1ccc(-n2c(NN)nc3sc4c(c3c2=O)CCCC4)cc1`: -47.4%; `CC1(C)CC(=O)C2=C(C1)NC(=O)NC2c1ccccc1Cl` (stereo not drawn): 16.3%. Next, `c1ccc(-n2cc(CN3CCC(N4CCOCC4)CC3)c(-c3ccc4c(c3)OCO4)n2)cc1`: -50.8%; `CN1/C(=C\C=C\C2=[N+](C)c3ccc4ccccc4c3C2(C)C)C(C)(C)c2ccccc21.[O-][Cl+3]([O-])([O-])[O-]`: -75.7%; `Cc1ccc(-n2cc3c(=O)n(C)c(=O)n(C)c3c2)cc1C`: -6.21%. Under `COc1ccccc1N1CCN(C(=O)C(C)CS(=O)(=O)c2ccc3c(c2)NC(=O)CS3)CC1` (stereo not drawn) stands 4.07%; under `CCCOP(=O)(OCCC)c1nc(-c2ccccc2)oc1NCc1ccccc1`, 6.49%.

On to `O=C(c1cnsn1)N1CCC(CO)(Cc2ccc(Cl)cc2)CC1`, for which the “hERG current change (%, negative = inhibition) at 10uM” value is -43.7%. Under `CSc1nnc2c(n1)OC=Nc1ccc(Br)cc1-2` stands -11.7%; under `C#Cc1ccc([C@@H]2C=C(C(=O)N3CCN(Cc4ccc5c(c4)OCO5)CC3)O[C@H](OCCCCO)C2)cc1`, -64.1%; under `COc1ccc(/C=c2\sc3nc(-c4ccccc4OC)nn3c2=O)c(OC)c1`, 9.67%. Under `Clc1ccc(OCc2nnc(SCc3nc4ccccc4[nH]3)n2Cc2ccco2)cc1` stands -36%; under `COc1ccc(N/C(C)=C2/C(=O)C(=O)N(CCO)C2c2ccc(Br)cc2)cc1` (stereo not drawn), -49%.

In the case of `CCC(C)(C)NC(=O)C(c1ccc(OC)cc1)N(CCOC)C(=O)CCC(=O)Nc1nccs1` (stereo not drawn), the “hERG current change (%, negative = inhibition) at 10uM” value is on record as 0.428%. Under `COc1cccc(CC(=O)NC2CCCN(Cc3ccc(Cl)cc3)C2)c1` (stereo not drawn) stands -26.3%. Take `Cc1nc2c(C#N)cnn2c2c1CCN(Cc1ccccc1)N2C`: the “hERG current change (%, negative = inhibition) at 10uM” value was -58%. Next, `COc1ccc(N2CCN(C(=O)c3cc(-c4ccc(F)cc4)[nH]c3C)CC2)cc1`: -67.4%; `CCOc1ccc(C(=O)Nc2ccccc2N2CCN(C(=O)c3ccccc3)CC2)cc1[N+](=O)[O-]`: -83.3%. Under `O=C(CN1CCN(Cc2ccccc2)C1=O)NCc1cccs1` stands 1.2%; under `CCOC(=O)N1CCC(=NNc2ccc(S(N)(=O)=O)cc2[N+](=O)[O-])CC1`, -11.8%. Under `COc1cc2c(cc1OC)CN(CC(O)c1ccccc1)CC2` (stereo not drawn) stands 14.4%. As for `O=C(NCc1ccncc1)C1CCCN(S(=O)(=O)c2cc(Cl)ccc2Cl)C1` (stereo not drawn), the “hERG current change (%, negative = inhibition) at 10uM” value was -61.2%. For `COc1ccc2[nH]c(=O)c(CN(CCO)S(=O)(=O)c3ccc(C)cc3)cc2c1`, the “hERG current change (%, negative = inhibition) at 10uM” value is reported as -9.52%. Take `Cc1cc2nc(/N=C(\N)NC(=O)N3c4ccccc4Sc4ccccc43)nc(C)c2cc1C`: the “hERG current change (%, negative = inhibition) at 10uM” value was -38.9%. Next, `C=CCc1cc(OC)ccc1OCCOCCN1CCc2ccccc2C1.O=C(O)C(=O)O`: -71%; `C=CCC1(Nc2ccccc2)CC(C)N(C)CC1C.O=C(O)C(=O)O` (stereo not drawn): -21.1%; `NC(=O)C1CC(=O)N(c2ccc(OCc3ccc([N+](=O)[O-])cc3)cc2)C1` (stereo not drawn): -30.8%.

As to `O=C(Nc1ccc(S(=O)(=O)NC2=NCCCCC2)cc1)c1ccco1`, the “hERG current change (%, negative = inhibition) at 10uM” value is reported as 2.7%.

These data come from paper PMC4336329 (PLoS ONE, 2015).
